High-throughput results: PubChem, several laboratories
PHOSPHO1 inh – inhibitors of human PHOSPHO1 phosphatase. 290,000 compounds, 1.1% hits. recombinant PHOSPHO1, absorbance phosphatase assay. Q8TCT1. inhibition, % at 13.3 µM. AID 1565; in the data active = inhibition above about 60%
PABP1 MLLE inh – inhibitors of microRNA-mediated deadenylation, human PABP1 MLLE binding; inhibition, % at 20 µM; AID 588489; GST-MLLE / FITC-PAM2 fluorescence polarization; 360,000 compounds, 0.36% hits; in the data active = inhibition above about 35%, passing the limit was not always enough;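 note: plate controls were DMSO wells with GST-MLLE for no effect and wells lacking GST-MLLE protein for full effect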
Target sequence (P11940 whole entry, looked up): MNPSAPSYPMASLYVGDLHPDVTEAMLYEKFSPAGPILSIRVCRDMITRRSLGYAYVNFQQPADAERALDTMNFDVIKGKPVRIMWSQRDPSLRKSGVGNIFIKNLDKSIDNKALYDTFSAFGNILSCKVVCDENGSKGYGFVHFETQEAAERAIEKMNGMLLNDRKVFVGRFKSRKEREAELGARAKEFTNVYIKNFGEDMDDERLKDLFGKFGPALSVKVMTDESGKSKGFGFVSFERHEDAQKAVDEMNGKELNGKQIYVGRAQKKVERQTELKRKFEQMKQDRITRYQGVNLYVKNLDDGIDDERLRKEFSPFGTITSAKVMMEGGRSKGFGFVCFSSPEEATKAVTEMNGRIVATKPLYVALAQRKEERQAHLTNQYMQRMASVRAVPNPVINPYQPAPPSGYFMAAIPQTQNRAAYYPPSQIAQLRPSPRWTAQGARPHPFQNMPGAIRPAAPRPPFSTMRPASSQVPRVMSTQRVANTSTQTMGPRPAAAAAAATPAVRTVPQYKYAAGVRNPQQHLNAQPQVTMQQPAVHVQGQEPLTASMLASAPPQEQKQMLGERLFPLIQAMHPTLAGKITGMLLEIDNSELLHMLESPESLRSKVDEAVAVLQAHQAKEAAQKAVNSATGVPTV
HMGR II inh – E. faecalis class II HMG-CoA reductase inhibition. purified E. faecalis HMGR, NADPH absorbance 340 nm kinetic. inhibition, % at 10 µM. 190,000 compounds, 0.41% hits;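 active = inhibition above a set limit, the median over all tested compounds plus 3 SD, cut at about 9.5% in these data; inconclusive = no clear call, values can overlap the other calls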;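 note: enzyme runs in reverse so mevalonate oxidation gives rising NADPH absorbance; 0% = complete reaction with DMSO and 100% = background rate lacking mevalonate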
eIF4H inh – inhibitors of RNA binding by human eIF4H | Q15056 | eIF4H fluorescence polarization binding assay | inhibition, % at 35 µM | 290,000 compounds, 0.94% hits | AID 2012;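 note: calls also rest on retests at 20 µM and on dose response follow-up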
PABP FP inh – blocks human PABP binding to poly(A) RNA | P11940 | fluorescence polarization | calls only at 35 µM | 290,000 compounds, 1% hits;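 note: calls also rest on retests at 20 µM and on dose response follow-up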
* = called active by the depositor. This is a sample that favours compounds with a hit; in the whole collection about 2.4% have one here. Unless noted, the rule behind the calls is not given here.

C=C(C)C(=O)Nc1cccc(C2=NOC3(C2)C[C@@H](C(N)=O)N(C(=O)/C=C/CC)C3)c1 (some centres not stated) was read as PHOSPHO1 inh 13.3, PABP1 MLLE inh 1.7, eIF4H inh 84.1* and PABP FP inh active.
`Cc1cc(C)cc(N=Cc2[nH]c3ccc(Br)c(Cl)c3c2O)c1` gave PHOSPHO1 inh -7.9, PABP1 MLLE inh -9.6, HMGR II inh 0.6, eIF4H inh inconclusive and PABP FP inh active.
Screening CN(C)/N=C/C=C1\CCC/C(=C/c2cccs2)C1=O returned PHOSPHO1 inh -3.6, PABP1 MLLE inh -78.1, eIF4H inh 23.0 and PABP FP inh inactive.
Screening CCn1c(SCC(=O)Nc2cccc(OC)c2)nnc1-c1ccc(Cl)cc1 returned PHOSPHO1 inh 73.6*, PABP1 MLLE inh -86.7, HMGR II inh -3.5, eIF4H inh -16.1 and PABP FP inh inactive.
CCCCCCn1c(=O)[nH]c2nc3cc(N)c(C)cc3nc2c1=O was read as PHOSPHO1 inh 4.9, PABP1 MLLE inh inactive, HMGR II inh -4.7, eIF4H inh 65.2 and PABP FP inh active.
`COc1cccc(/C=C/C(=O)OCC(=O)NC2CCCCCC2)c1` gave PABP1 MLLE inh 8.4.
For O=C(Nc1nccs1)c1ccc2c(c1)C(=O)N(Cc1cccnc1)C2=O the results were PHOSPHO1 inh 22.2, PABP1 MLLE inh -7.8, eIF4H inh 3.8 and PABP FP inh inactive.
FC(F)Oc1ccc(NC(=S)NCc2ccccc2)cc1 was read as PHOSPHO1 inh -1.0, PABP1 MLLE inh -24.2, HMGR II inh 2.6, eIF4H inh 2.5 and PABP FP inh inactive.
Screening Cc1c(C(=O)OC(C)C(=O)N(C)Cc2ccccc2)oc2ccccc12 (configuration not stated) returned PABP1 MLLE inh -14.0.
For O=C(NCCCO)c1ccc2nc(-c3ccco3)c(-c3ccco3)nc2c1 the results were PHOSPHO1 inh 1.8, PABP1 MLLE inh 21.2, HMGR II inh -6.4, eIF4H inh 95.6 and PABP FP inh inactive.
O=C(NCCc1ccccc1Cl)C1CC(=O)N(C2CCCCC2)C1 (configuration not stated) was read as PHOSPHO1 inh 36.2, PABP1 MLLE inh -1.1, eIF4H inh 2.3 and PABP FP inh inactive.
O=c1[nH]c2ccc(Cl)cc2c(-c2ccccc2)c1N1CCOCC1 was read as PHOSPHO1 inh 70.5*, PABP1 MLLE inh -3.1, HMGR II inh 2.9, eIF4H inh -0.5 and PABP FP inh inactive.
Screening CN1CCN(NC(=O)/C=C/c2cccc(Cl)c2)CC1 returned PHOSPHO1 inh 23.3, PABP1 MLLE inh 2.7, eIF4H inh -7.9 and PABP FP inh inactive.
For C[C@H]1[C@H](C)CC[C@]2(C(=O)O)CC[C@]3(C)C(=CC[C@@H]4[C@@]5(C)CC[C@H](O)C(C)(C)[C@@H]5CC[C@]43C)[C@H]12 the results were PHOSPHO1 inh 22.1, PABP1 MLLE inh -15.4, eIF4H inh -10.8 and PABP FP inh inactive.
`CC(=O)n1c(-c2ccccc2)c(-c2ccccc2)n(C)c1=O` gave PABP1 MLLE inh 5.0.
O=C(CN1CCOCC1)N/N=C/c1ccccc1 was read as PHOSPHO1 inh 60.0*, PABP1 MLLE inh 18.2, HMGR II inh -5.0, eIF4H inh -0.9 and PABP FP inh inactive.
For CCn1c(COc2ccc(C)cc2)nnc1SCc1nc2ccccc2[nH]1 the results were PHOSPHO1 inh 93.6*, PABP1 MLLE inh -97.7, HMGR II inh -2.2, eIF4H inh 1.8 and PABP FP inh inactive.
Screening COC(=O)C1=C(C)Nc2c(c(=O)n(C)c(=O)n2C)C1c1cccc(O)c1 (configuration not stated) returned PHOSPHO1 inh 33.1, PABP1 MLLE inh 4.2, eIF4H inh -2.2 and PABP FP inh inactive.
For CNC(=S)N/N=C/c1ccc(N(C)C)cc1 the results were PHOSPHO1 inh 60.8*, PABP1 MLLE inh -0.5, eIF4H inh 0.2 and PABP FP inh inactive.
COc1ccc(C2CC(c3ccc(Cl)cc3Cl)Nc3nc(N)nn32)cc1 (configuration not stated) was read as PHOSPHO1 inh 70.5*, PABP1 MLLE inh 2.3, HMGR II inh -11.4, eIF4H inh 5.9 and PABP FP inh inactive.
CN(C)C(=S)Oc1ccccc1-c1ccccc1OC(=S)N(C)C was read as PHOSPHO1 inh 4.0, PABP1 MLLE inh -1.9, eIF4H inh -0.3 and PABP FP inh inactive.
Screening Cc1cc(=O)[nH]c(SCC(=O)Nc2ccc(C(=O)O)cc2)n1 returned PHOSPHO1 inh 16.0, PABP1 MLLE inh 46.9*, HMGR II inh -2.4, eIF4H inh -0.2 and PABP FP inh inactive.
`Cc1cc(-c2csc(NC(=O)c3cc4ccccc4o3)n2)c(C)n1C` gave PHOSPHO1 inh -3.3, PABP1 MLLE inh -19.0, HMGR II inh -6.5, eIF4H inh 98.3* and PABP FP inh active.
Screening O=S1(=O)N=C(Nc2nncs2)c2ccccc21 returned PHOSPHO1 inh 97.4*, PABP1 MLLE inh 11.4, HMGR II inh -4.7, eIF4H inh -7.3 and PABP FP inh inactive.
Screening COC(=O)CCC(=O)Nc1c(C)n(C)n(-c2ccccc2)c1=O returned PHOSPHO1 inh 14.8, PABP1 MLLE inh -9.2, HMGR II inh -4.1, eIF4H inh 1.1 and PABP FP inh inactive.
For CCCNC(=O)OC[C@H]1O[C@H](CCO/N=C(\C)CCN2CCc3nc(-c4ccccc4)c(-c4ccccc4)cc3C2)C=C[C@@H]1Oc1ccc(OC)cc1 the results were PHOSPHO1 inh 3.5, HMGR II inh -4.6, eIF4H inh 68.1* and PABP FP inh inactive.
CCOC(=O)c1c(C)[nH]c(C(=O)N/N=C/c2ccc(OC)c(OC)c2)c1C was read as PHOSPHO1 inh 75.4*, PABP1 MLLE inh 12.4, eIF4H inh -9.1 and PABP FP inh inactive.
`Cn1cc(-c2csc(C(O)c3ccc(F)c(F)c3)n2)cn1` (configuration not stated) gave PABP1 MLLE inh -0.1.
`O=C1C[C@@H]2c3c(cccc3CN1Cc1ccc(Br)cc1)C[C@@H](O)[C@H]2O` gave PABP1 MLLE inh 7.1.
For O=C(CCN1C(=O)/C(=C/c2ccccc2Cl)SC1=S)NN1CCOCC1 the results were PHOSPHO1 inh 31.9, PABP1 MLLE inh 24.5, eIF4H inh -13.2 and PABP FP inh inactive.
Screening CC(C)NC(=O)CCCC(=O)NC(C)C returned PHOSPHO1 inh 9.5, PABP1 MLLE inh 2.7, HMGR II inh 1.5, eIF4H inh 2.2* and PABP FP inh active.
O=C(c1oc2ccccc2c1CSCc1ccccc1)N1CCN(c2ncccn2)CC1 was read as PHOSPHO1 inh 6.8, PABP1 MLLE inh 68.7*, HMGR II inh -1.2, eIF4H inh 16.1 and PABP FP inh inactive.
For COc1cccc(/C=c2\sc3nc(-c4cccs4)nn3c2=O)c1OC the results were PHOSPHO1 inh 70.6*, PABP1 MLLE inh -10.5, HMGR II inh -4.6, eIF4H inh -0.1 and PABP FP inh inactive.
Screening CC[C@@]1(O)C(=O)OCc2c1cc1n(c2=O)Cc2cc3c(N)cccc3nc2-1 returned PHOSPHO1 inh 4.5, PABP1 MLLE inh -8.9, eIF4H inh 91.6* and PABP FP inh active.
